This note sets out measurements from PubChem BioAssay (NCATS).

Inconclusive results are not listed. Active and inactive are the calls of the source. The call rests on the fitted dose curve; in most records, active means well fitted curve in the direction sought with a large enough effect; inconclusive means small, poorly fitted or top-dose-only effect, or another doubt; inactive means no such curve, though single readings can be large; an effect the other way counts as inactive or inconclusive. Peptide text beside a SMILES is read from it.

The target in assay [1] is Cytochrome P450 3A4 (Homo sapiens) (UniProt P08684). Put plainly: qHTS Assay for Inhibitors and Substrates of Cytochrome P450 3A4 (AID 884). Further: nearly all actives have a fitted effect of over 50% in size. The note with it: recombinant CYP3A4, Luciferin-PPXE luminescence; series mostly up to 57.1 µM. Summed up:
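20 nM human CYP3A4 with 25 uM Luciferin-PPXE (at KM) in 200 mM KPO4, preincubated 10 min with compound; NADPH regeneration started a 60 min RT reaction. Luciferin detected by luminescence, normalized to 57 uM ketoconazole as full inhibition.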
(In qHTS, concentration-response curves come from the screen itself.)

Assay [2] deals with DNA dC->dU-editing enzyme APOBEC-3G (Homo sapiens) (UniProt Q9HC16). As to the kind of experiment: qHTS for inhibitors of Vif-A3G interactions: Validation (AID 588379). The note with it: Vif-A3G protein interaction assay; series mostly up to 46.1 µM. The procedure, abridged:
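HeLa cells stably expressing Vif and A3G-eYFP, 700 cells/well, incubated overnight at 37 deg C, then exposed to compound overnight at 37 deg C. Inhibition of Vif-mediated degradation read as increased yellow fluorescence (Ex 488/Em 500-530) by laser-scanning cytometry.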

Assay [3] addresses Luciferin 4-monooxygenase (Photinus pyralis) (UniProt P08659). Put plainly: Biochemical firefly luciferase enzyme assay for NPC (AID 624030). Further: nearly all actives have a fitted effect of over 70% in size. Further: potency means the concentration at half of the fitted maximal effect. The note with it: purified P. pyralis luciferase, luminescence, 5 min; series mostly up to 24.9 µM. Summed up:
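Purified P. pyralis luciferase at 10 nM in 50 mM Tris Acetate (final), luminescence read within 5 minutes of enzyme addition to compounds. Activity normalised to PTC124 versus DMSO; concentration-response curves classed by r2, magnitude and activity.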

The nature of assay [4]: S16 Schwann cell viability assay (CellTiter-Glo assay) (AID 624031).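 Further: native untransfected S16 rat Schwann cells; cellular ATP luminescence as a viability measure; nearly all actives have a fitted effect of over 70% in size.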 Conditions: S16 rat Schwann cells viability, 24 h; series mostly up to 25.7 µM. Summed up:
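Parental S16 cells, 24 h compound, 37 °C. ATP-luminescence viability; DMSO = 0% activity, empty wells as reference; curves classified by fit quality and efficacy.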
In general terms: Cellular ATP, detected with luciferase, serves as a proxy for viable cell number.

Assay [5] is described as follows: S16 Schwann cell PMP22 intronic element firefly luciferase assay (AID 624032). Further: nearly all actives have a fitted effect of over 30% in size. The note with it: S16 rat Schwann cells, PMP22 element FLuc, 24 h; series mostly up to 25.7 µM. Summed up: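 Rat S16 Schwann cells stably carrying firefly luciferase driven by a PMP22 intronic element, in 10% FBS, treated 24 h at 37 C. ONE-Glo luminescence normalized to PTC124 control and DMSO (0%); curves classed by r2, magnitude and activity.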

A further assay has as its system 7G8. Put plainly: qHTS profiling for inhibitors of Plasmodium falciparum proliferation (AID 504749). Further: nearly all actives have a fitted effect of over 60% in size. Further: potency means the concentration at half of the fitted maximal effect. Conditions: P. falciparum in erythrocytes, SYBR Green DNA, 72 h; series mostly up to 12.8 µM. Summed up: (§1)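 Readout was DNA-dye fluorescence from lysed cultures, ex 485/em 535 nm. Parasitized red cells had grown 72 h with compound; data scaled between 0.29 uM artemisinin and DMSO wells and corrected using vehicle-only plates.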

The next assay concerns CP215. The description is as above. The note with it: P. falciparum in erythrocytes, SYBR Green DNA, 72 h; series mostly up to 12.8 µM. The procedure, abridged: as §1
The subject of another assay is DIV14. The assay is described as above. The note with it: P. falciparum in erythrocytes, SYBR Green DNA, 72 h; series mostly up to 12.8 µM. The procedure, abridged: as §1
The subject of a further assay is GB4. Described as above. The note with it: P. falciparum in erythrocytes, SYBR Green DNA, 72 h; series mostly up to 12.8 µM. The procedure, abridged: as §1
For the next assay, the system named is W2. The assay is described as above. The note with it: P. falciparum in erythrocytes, SYBR Green DNA, 72 h; series mostly up to 12.8 µM. The procedure, abridged: as §1
The subject of the next assay is DFO2036. Described as above. The note with it: P. falciparum in erythrocytes, SYBR Green DNA, 72 h; series mostly up to 12.8 µM. Summed up:
as §1

Sequence of Cytochrome P450 3A4 (Homo sapiens) (P08684 whole entry, looked up): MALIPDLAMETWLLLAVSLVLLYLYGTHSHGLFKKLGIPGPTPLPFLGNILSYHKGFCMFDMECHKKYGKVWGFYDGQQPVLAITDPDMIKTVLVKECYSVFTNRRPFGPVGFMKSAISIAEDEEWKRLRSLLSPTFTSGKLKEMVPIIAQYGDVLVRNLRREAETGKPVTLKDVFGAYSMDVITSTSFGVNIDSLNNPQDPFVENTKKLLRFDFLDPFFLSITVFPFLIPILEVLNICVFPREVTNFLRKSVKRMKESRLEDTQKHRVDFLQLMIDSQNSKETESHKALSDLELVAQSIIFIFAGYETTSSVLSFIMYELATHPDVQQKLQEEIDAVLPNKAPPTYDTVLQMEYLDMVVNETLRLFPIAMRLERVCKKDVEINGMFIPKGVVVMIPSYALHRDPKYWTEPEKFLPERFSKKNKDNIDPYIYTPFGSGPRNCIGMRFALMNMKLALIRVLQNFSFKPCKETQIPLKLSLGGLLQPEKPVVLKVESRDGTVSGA
Sequence of Luciferin 4-monooxygenase (Photinus pyralis) (P08659 whole entry, looked up): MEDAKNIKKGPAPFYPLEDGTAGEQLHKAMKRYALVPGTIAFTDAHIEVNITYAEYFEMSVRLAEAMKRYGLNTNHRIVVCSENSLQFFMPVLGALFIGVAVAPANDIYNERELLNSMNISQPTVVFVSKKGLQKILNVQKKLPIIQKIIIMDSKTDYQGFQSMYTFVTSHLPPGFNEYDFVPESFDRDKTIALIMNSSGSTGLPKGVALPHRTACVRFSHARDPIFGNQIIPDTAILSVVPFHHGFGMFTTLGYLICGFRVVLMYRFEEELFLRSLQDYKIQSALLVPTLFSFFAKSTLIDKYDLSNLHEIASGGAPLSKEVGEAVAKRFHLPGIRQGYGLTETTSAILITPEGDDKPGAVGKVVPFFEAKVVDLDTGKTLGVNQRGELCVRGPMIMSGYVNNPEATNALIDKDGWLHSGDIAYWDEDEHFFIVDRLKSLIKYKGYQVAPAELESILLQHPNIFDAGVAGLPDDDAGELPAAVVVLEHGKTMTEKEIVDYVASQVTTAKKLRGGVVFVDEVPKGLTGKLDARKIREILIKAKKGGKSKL
Sequence of DNA dC->dU-editing enzyme APOBEC-3G (Homo sapiens) (Q9HC16 whole entry, looked up): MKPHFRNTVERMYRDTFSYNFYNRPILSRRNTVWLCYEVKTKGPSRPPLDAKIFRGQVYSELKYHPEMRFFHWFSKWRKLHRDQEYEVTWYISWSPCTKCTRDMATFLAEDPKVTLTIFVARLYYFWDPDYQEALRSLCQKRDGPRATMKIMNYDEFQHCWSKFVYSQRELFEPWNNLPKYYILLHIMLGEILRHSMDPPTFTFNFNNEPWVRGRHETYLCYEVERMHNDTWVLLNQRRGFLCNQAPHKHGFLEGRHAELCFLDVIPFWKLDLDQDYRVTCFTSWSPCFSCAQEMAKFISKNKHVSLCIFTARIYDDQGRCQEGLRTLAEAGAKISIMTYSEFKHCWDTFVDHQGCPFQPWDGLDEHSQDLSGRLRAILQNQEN

For the molecule `C=C1CC/C=C(\C)CC[C@@H]2[C@@H]1CC2(C)C`, in assay [1], the Potency result is “inactive”. For the same molecule, in [2], the outcome was inactive.
As for `COc1ccc2cc(C(C)CO)ccc2c1` (centres undefined), the Potency result (in [1]; in assay [3]; in assay [5]; with 7G8; with CP215; in the assay with DIV14) was “inactive” each time. Also, the Potency result with GB4 and in the assay on W2 was “inactive” each time. Besides, the molecule was classed as inactive in [4].
In the case of `NC(CCC(=O)N[C@@H](CS)C(=O)NCC(=O)O)C(=O)O` (some centres undefined), the Potency result in assay [1], in assay [3] and in assay [5] was “inactive” each time. The Potency was 0.708 µM (active) in the assay with 7G8; 6.31 µM (active) in the assay on DFO2036; 3.01 µM (active) with DIV14; 6.75 µM (active) in the assay on GB4; 3.01 µM (active) with W2.
In the case of `COC(=O)[C@H]1[C@@H]2C[C@@H]3c4[nH]c5ccccc5c4CCN3C[C@H]2CC[C@H]1O`, in [2], the molecule was called inactive.
As to `COC1OC2COC(c3ccccc3)OC2C(O)C1O` (centres undefined), the Potency entry in [1] was “inactive”. Also, the outcome in assay [2] was inactive.
Consider `C[C@@]12C=CC(=O)C=C1CCC1C3CC(O)[C@@](O)(C(=O)CO)[C@]3(C)CC(O)[C@]12F` (some centres undefined), for which the Potency result (in assay [3]; in assay [5]; in the assay on 7G8; with CP215; in the assay with DIV14; in the assay with GB4) was “inactive” throughout. In addition, the Potency entry in the assay on W2 is “inactive”. In addition, in assay [4], the molecule was called inactive.
As for `CCC1OC(=O)C(C)[C@@H](O[C@H]2C[C@@](C)(OC)C(O)C(C)O2)C(C)[C@@H](O[C@@H]2OC(C)CC(N(C)C)C2O)[C@@](C)(O)CC(C)C(=O)[C@@H](C)C(O)[C@]1(C)O` (some centres undefined), the Potency entry (in assay [3]; in assay [5]; in the assay with 7G8; with CP215; with DIV14; with GB4) was “inactive” in each case. Besides, the result in [4] was inactive.
For `NCC1CCC(N)C(O[C@@H]2C(O)[C@H](O[C@H]3OC(CO)C(O)C(N)C3O)[C@@H](N)C[C@H]2N)O1` (some centres undefined), the Potency result (in [1]; in [3]; in assay [5]; with CP215; with DFO2036; with DIV14) was “inactive” each time. Further, the Potency entry in the assay on GB4 is “inactive”. In addition, in [4], the outcome was inactive.
For the molecule `O=c1[nH]c(=O)n([C@@H]2O[C@H](CO)[C@@H](O)[C@H]2O)cc1F`, the Potency entry in assay [1] is “inactive”. In addition, the molecule was classed as inactive in assay [2].
With `COC1OC(CO)C(OC2OC(C(=O)O)C(OC3OC(COS(=O)(=O)O)C(OC4OC(C(=O)O)C(OC5OC(CO)C(OC6OC(C(=O)O)C(OC7OC(COS(=O)(=O)O)C(OC8OC(C(=O)O)=C[C@H](O)C8OS(=O)(=O)O)C(O)C7NC(C)=O)[C@@H](O)C6O)C(O)C5NC(C)=O)[C@@H](O)C4O)C(O)C3NC(C)=O)[C@@H](O)C2O)C(O)C1NC(C)=O` (some centres undefined), the Potency entry in assay [1] and in [5] was “inactive” each time. Besides, in assay [4], the molecule was called inactive. Also, the figures for the Potency in the assay on 7G8 and in the assay with W2 were 7.08 µM (active) and 6.75 µM (active), respectively.
For `CC(C)Oc1ccc2c(=O)cc(-c3ccccc3)oc2c1`, the Potency entry (in [1]; in assay [5]; with 7G8; with CP215; in the assay with DFO2036; in the assay with DIV14) was “inactive” in each case. For the same molecule, the Potency in assay [3] is 0.809 µM (active); in the assay on W2, 0.0478 µM (active). The molecule was called inactive in [4].
`CC(C)=CCC[C@](C)(O)C1CC=C(C)CC1` (some centres undefined): the Potency entry (in assay [3]; in [5]; in the assay with 7G8; in the assay with CP215; with DIV14; with GB4) was “inactive” throughout. The Potency result in the assay on W2 was “inactive”. For the same molecule, the result in assay [4] was inactive.
On to `CC(C)CCCC(C)C1CCC2C3CC=C4CC(O)CCC4(C)C3CCC12C` (centres undefined), for which, in assay [1], the Potency entry was “inactive”. Moreover, in [2], the molecule was classed as inactive.
`CC1CCC(C(C)C)C(=O)C1` (centres undefined): the Potency result (in assay [1]; in assay [3]; in [5]; in the assay on 7G8; in the assay with CP215; in the assay with DIV14) was “inactive” each time. Besides, the Potency entry in the assay with GB4 and in the assay with W2 was “inactive” each time. The result in assay [4] was inactive.
For `N[C@@H]1C(O)OC(CO)C(O)C1O` (some centres undefined), the Potency entry (in assay [1]; in assay [3]; in assay [5]; with 7G8; in the assay on DFO2036; in the assay on W2) was “inactive” each time. Moreover, the outcome in assay [4] was inactive.
Turning to `C[C@@H]1O[C@@H](O[C@H]2[C@H](Oc3cc(O)c4c(c3)O[C@H](c3ccc(O)cc3)CC4=O)O[C@H](CO)[C@@H](O)[C@@H]2O)[C@H](O)[C@H](O)[C@H]1O`, the Potency result in assay [1] is “inactive”. For the same molecule, the molecule was classed as inactive in [2].
On to `CC(=O)N[C@H](CC(C)C)C(=O)O`, for which the Potency result (in [3]; in [5]; with 7G8; in the assay on CP215; in the assay on DFO2036; in the assay on DIV14) was “inactive” each time. In addition, the Potency result in the assay on GB4 and in the assay on W2 was “inactive” throughout.
For `O=C(O)C1OC(O)C(O)C(O)C1O` (centres undefined), the Potency entry in [1] is “inactive”. The molecule was classed as inactive in assay [2].
For `COC(=O)C(Cc1ccccc1)NC(=O)C(N)CC(=O)O` (stereo not drawn) (H-Asp-Phe-OMe; configuration not given here), the Potency result (in assay [1]; in assay [3]; in assay [5]; with 7G8; in the assay with CP215; with DFO2036) was “inactive” in each case. Also, the Potency result in the assay with DIV14, in the assay with GB4 and in the assay with W2 was “inactive” each time. In assay [4], the outcome was inactive.
